PubChem BioAssay AID1159580 (chemical genetic matrix, 2015)
In all, about 5,500 compounds went through this assay and about 2,000 (36%) were called active. Not shown: some 18% with an inconclusive outcome. Rule as the data show it: active = normalized growth mostly below about 0.91 (no sharp cut-off); inconclusive = no clear call, values can overlap the other calls; inactive = mostly above about 0.92. The list shows a part of the results.

Experiment: chemical genetic growth profiling, strain panel (AID 1159580);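 also: tested at 20 µM; growth read once vehicle control cultures reached saturation at 30 °C; 1 = growth at the plate median or of vehicle wells; lower values mean less growth of the strain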
Details: growth OD

Measured: normalized growth

C=CCc1cc(OC)c2c(c1OC)OCO2
active: S. cerevisiae deletion strains, locus YKL068W, active compounds read low 0.94 | S. cerevisiae deletion strains, locus YKR026C, strain gcn3, active compounds read low 0.909 | S. cerevisiae deletion strains, locus YKR091W, strain srl3, active compounds read low 0.922 | S. cerevisiae deletion strains, locus YLL026W, active compounds read low 0.923 | S. cerevisiae deletion strains, locus YLR102C, strain apc9, active compounds read low 0.923 | S. cerevisiae deletion strains, locus YLR320W, strain mms22, active compounds read low 0.666 | S. cerevisiae deletion strains, locus YML124C, strain tub3, active compounds read low 0.931 | S. cerevisiae deletion strains, locus YMR129W, active compounds read low 0.921 | S. cerevisiae deletion strains, locus YMR205C, strain PFK2, active compounds read low 0.83 | S. cerevisiae deletion strains, locus YNL071W, strain lat1, active compounds read low 0.737 | S. cerevisiae deletion strains, locus YNL233W, strain BNI4, active compounds read low 0.835 | S. cerevisiae deletion strains, locus YNL307C, strain MCK1, active compounds read low 0.862 | S. cerevisiae deletion strains, locus YOR184W, strain ser1, active compounds read low 0.872 | S. cerevisiae deletion strains, locus YPL240C, strain hsp82, active compounds read low 0.927 | S. cerevisiae deletion strains, locus YPR119W, strain clb2, active compounds read low 0.926
inactive: S. cerevisiae deletion strains, locus YJR075W, strain HOC1, active compounds read low 0.928 | S. cerevisiae deletion strains, locus YKL009W, strain mrt4, active compounds read low 0.953 | S. cerevisiae deletion strains, locus YKL085W, strain MDH1 (second series), active compounds read low 0.939 | S. cerevisiae deletion strains, locus YKL085W, strain MDH1, active compounds read low 0.939 | S. cerevisiae deletion strains, locus YKL160W, strain elf1, active compounds read low 0.915 | S. cerevisiae deletion strains, locus YKL190W, strain CNB1, active compounds read low 0.964 | S. cerevisiae deletion strains, locus YKR001C, strain vps1, active compounds read low 0.953 | S. cerevisiae deletion strains, locus YLL001W, strain dnm1, active compounds read low 0.96 | S. cerevisiae deletion strains, locus YLL041C, strain sdh2, active compounds read low 0.947 | S. cerevisiae deletion strains, locus YLR027C, strain aat2, active compounds read low 0.941 | S. cerevisiae deletion strains, locus YLR039C, strain RIC1, active compounds read low 1.03 | S. cerevisiae deletion strains, locus YLR058C, strain SHM2, active compounds read low 0.976 | S. cerevisiae deletion strains, locus YLR113W, strain HOG1, active compounds read low 0.957 | S. cerevisiae deletion strains, locus YLR221C, strain rsa3, active compounds read low 0.948 | S. cerevisiae deletion strains, locus YLR258W, strain gsy2, active compounds read low 0.941 | S. cerevisiae deletion strains, locus YLR262C, strain YPT6 (second series), active compounds read low 0.903 | S. cerevisiae deletion strains, locus YLR262C, strain YPT6, active compounds read low 1.06 | S. cerevisiae deletion strains, locus YLR268W, strain sec22, active compounds read low 1.01 | S. cerevisiae deletion strains, locus YLR330W, strain CHS5, active compounds read low 0.967 | S. cerevisiae deletion strains, locus YLR342W, strain FKS1 (second series), active compounds read low 0.953 | S. cerevisiae deletion strains, locus YLR342W, strain FKS1, active compounds read low 0.932 | S. cerevisiae deletion strains, locus YLR357W, strain rsc2, active compounds read low 1.07 | S. cerevisiae deletion strains, locus YLR370C, strain arc18, active compounds read low 0.924 | S. cerevisiae deletion strains, locus YLR371W, strain rom2, active compounds read low 0.943 | S. cerevisiae deletion strains, locus YLR384C, strain iki3, active compounds read low 0.935 | S. cerevisiae deletion strains, locus YLR418C, strain cdc73, active compounds read low 0.938 | S. cerevisiae deletion strains, locus YML016C, strain PPZ1, active compounds read low 0.988 | S. cerevisiae deletion strains, locus YML032C, strain rad52, active compounds read low 0.987 | S. cerevisiae deletion strains, locus YML120C, strain ndi1, active compounds read low 0.969 | S. cerevisiae deletion strains, locus YMR058W, strain fet3, active compounds read low 0.951 | S. cerevisiae deletion strains, locus YMR078C, strain ctf18, active compounds read low 0.943 | S. cerevisiae deletion strains, locus YMR125W, strain sto1, active compounds read low 0.896 | S. cerevisiae deletion strains, locus YMR223W, strain ubp8, active compounds read low 0.935 | S. cerevisiae deletion strains, locus YMR231W, strain pep5, active compounds read low 1 | S. cerevisiae deletion strains, locus YMR263W, strain SAP30, active compounds read low 0.94 | S. cerevisiae deletion strains, locus YMR307W, strain GAS1, active compounds read low 0.987 | S. cerevisiae deletion strains, locus YNL067W, strain RPL9B, active compounds read low 0.921 | S. cerevisiae deletion strains, locus YNL128W, strain TEP1, active compounds read low 0.971 | S. cerevisiae deletion strains, locus YNL153C, strain GIM3, active compounds read low 0.97 | S. cerevisiae deletion strains, locus YNL183C, strain NPR1, active compounds read low 0.916 | S. cerevisiae deletion strains, locus YNL209W, strain ssb2, active compounds read low 0.962 | S. cerevisiae deletion strains, locus YNL248C, strain rpa49, active compounds read low 0.969 | S. cerevisiae deletion strains, locus YNL250W, strain rad50, active compounds read low 0.967 | S. cerevisiae deletion strains, locus YNL271C, strain bni1, active compounds read low 0.929 | S. cerevisiae deletion strains, locus YNL298W, strain CLA4, active compounds read low 0.96 | S. cerevisiae deletion strains, locus YNL322C, strain KRE1 (second series), active compounds read low 0.933 | S. cerevisiae deletion strains, locus YNL322C, strain KRE1, active compounds read low 0.961 | S. cerevisiae deletion strains, locus YNR049C, strain mso1, active compounds read low 0.942 | S. cerevisiae deletion strains, locus YNR052C, strain pop2, active compounds read low 0.984 | S. cerevisiae deletion strains, locus YOL006C, strain TOP1, active compounds read low 0.589 | S. cerevisiae deletion strains, locus YOL012C, strain htz1 1.06 | S. cerevisiae deletion strains, locus YOL147C, strain pex11, active compounds read low 0.943 | S. cerevisiae deletion strains, locus YOR001W, strain rrp6, active compounds read low 0.949 | S. cerevisiae deletion strains, locus YOR061W, strain CKA2, active compounds read low 0.981 | S. cerevisiae deletion strains, locus YOR069W, strain VPS5, active compounds read low 0.99 | S. cerevisiae deletion strains, locus YOR070C, strain gyp1, active compounds read low 0.982 | S. cerevisiae deletion strains, locus YOR080W, strain dia2, active compounds read low 0.991 | S. cerevisiae deletion strains, locus YOR083W, strain WHI5, active compounds read low 0.951 | S. cerevisiae deletion strains, locus YOR106W, strain vam3, active compounds read low 0.956 | S. cerevisiae deletion strains, locus YOR136W, strain idh2, active compounds read low 0.974 | S. cerevisiae deletion strains, locus YOR144C, strain elg1, active compounds read low 0.952 | S. cerevisiae deletion strains, locus YOR231W, strain MKK1, active compounds read low 0.999 | S. cerevisiae deletion strains, locus YOR265W, strain rbl2, active compounds read low 0.967 | S. cerevisiae deletion strains, locus YOR270C, strain vph1, active compounds read low 0.841 | S. cerevisiae deletion strains, locus YOR290C, strain snf2, active compounds read low 0.926 | S. cerevisiae deletion strains, locus YOR316C, strain cot1, active compounds read low 0.929 | S. cerevisiae deletion strains, locus YPL051W, strain arl3, active compounds read low 0.998 | S. cerevisiae deletion strains, locus YPL055C, strain LGE1, active compounds read low 0.908 | S. cerevisiae deletion strains, locus YPL078C, strain atp4, active compounds read low 0.906 | S. cerevisiae deletion strains, locus YPL106C, strain sse1, active compounds read low 0.987 | S. cerevisiae deletion strains, locus YPL241C, strain CIN2, active compounds read low 0.967 | S. cerevisiae deletion strains, locus YPL256C, strain CLN2, active compounds read low 0.977 | S. cerevisiae deletion strains, locus YPR141C, strain kar3, active compounds read low 0.94 | S. cerevisiae deletion strains, locus YPR163C, strain tif3, active compounds read low 0.968 | S. cerevisiae deletion strains, locus YPR167C, strain met16, active compounds read low 0.939 | S. cerevisiae deletion strains, strain wtn01, active compounds read low 0.933 | S. cerevisiae strains, strain wild type, active compounds read low 0.999
